Pf growth 48h = P. falciparum growth inhibition at 48 hours (one generation) | actives 5.9% (n = 310,000) | Potency, µM (titrated, usually from 28.7 µM), for the others: at the top dose activity change, negative = inhibition, usual class: inhibitors | AID 504832 | P. falciparum luciferase growth in erythrocytes, 48 h; note: potency is the fitted concentration of half-maximal effect
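A one-generation exposure of luciferase-tagged malaria parasites in RPMI 1640/Albumax erythrocyte culture, 37 C and 5% CO2. Inhibition is inferred from decreased luminescence after adding detection reagent.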
Sm TGR inh = blocks Schistosoma mansoni thioredoxin glutathione reductase | purified TGR, DTNB reduction, TNB absorbance 405 nm | Potency, µM (series often up to 114 µM), for the others: top-dose activity change, negative = inhibition, most hits filed as inhibitors | actives 3% (n = 360,000); note: potency is the fitted concentration of half-maximal effect; nearly all actives have a fitted effect of over 60% in size
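First, TGR (20 nM dispensed) and NADPH were mixed with compound. Second, a 15 min room-temperature incubation followed. Third, further NADPH and then DTNB were added to start the reaction. Finally, TNB absorbance was monitored kinetically.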
Pf growth 96h = P. falciparum growth inhibition at 96 hour, primary screen for plastid delayed-death inhibitors; actives 6.9% (n = 320,000); AID 504834; Potency, µM (series often up to 28.7 µM), inactives show at the highest dose activity change, negative = inhibition, hits mostly inhibitors; P. falciparum luciferase reporter growth, 96 h; note: potency is the fitted concentration of half-maximal effect
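P. falciparum expressing integrated firefly luciferase, in erythrocytes at 2% hematocrit, 0.05% parasitemia, incubated with compounds 96 h at 37 C, 5% CO2. Growth inhibition read as loss of luminescence; two-generation exposure targets delayed-death apicoplast inhibitors.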
HCMV antiviral = blocks human cytomegalovirus replication | HFF cells, HCMV-luciferase reporter, 72 h; stronger effect = lower value | activity change, negative = inhibition, % at 57.5 µM | actives 4.5% (n = 410,000); in the data active = activity change below about -60%; inconclusive = no clear call, values can overlap the other calls; inactive = above about -39%
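Two-dose cell screen: HFF monolayers treated with compounds and infected with luciferase-expressing HCMV at 1 PFU/cell, 72 h at 37C, then lysed for luciferase measurement.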
Giardia FBPA inh = inhibitors of Giardia lamblia fructose-1,6-bisphosphate aldolase | A8B2U2 | purified Giardia FBPA | Potency, µM (titrated, usually from 59.6 µM), inactives show top-dose activity, negative = inhibition, most hits filed as inhibitors | actives 0.71% (n = 290,000) | AID 2451; note: potency is the fitted concentration of half-maximal effect; nearly all actives have a fitted effect of over 55% in size
Target sequence (A8B2U2 whole entry, looked up): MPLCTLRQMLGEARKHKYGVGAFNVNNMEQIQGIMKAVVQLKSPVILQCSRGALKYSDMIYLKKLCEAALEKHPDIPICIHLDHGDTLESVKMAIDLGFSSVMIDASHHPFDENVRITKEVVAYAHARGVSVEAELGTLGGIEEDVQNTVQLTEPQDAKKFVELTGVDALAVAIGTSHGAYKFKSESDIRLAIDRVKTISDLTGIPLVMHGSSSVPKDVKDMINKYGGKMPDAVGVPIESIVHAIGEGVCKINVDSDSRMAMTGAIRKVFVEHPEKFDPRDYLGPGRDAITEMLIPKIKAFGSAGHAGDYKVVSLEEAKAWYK
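40 nM FBPA preincubated 10 min at RT with compound (up to 57.5 uM final), then substrate plus GAPDH/TPI/NAD/arsenate coupling and diaphorase/resazurin added. Fluorescence read after 20 min at RT, 525/598 nm.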
Numbers without * were called inactive; ? = inconclusive; / = no result given; [ ] = dose if it differs, or a comment. Hits are enriched below; roughly 14% of the tested compounds scored in any of these assays. Unless noted, calls come from the whole dose curve; as a rule, active = well fitted curve in the direction sought with a large enough effect; inconclusive = small, poorly fitted or top-dose-only effect, or another doubt; inactive = no such curve, though single readings can be large; an effect the other way counts as inactive or inconclusive. % is set by controls: 0 for no effect and ±100 for the full control effect.

SMILES	Pf growth 48h	Sm TGR inh	Pf growth 96h	HCMV antiviral	Giardia FBPA inh
O=C(c1cc2c(s1)-c1ccccc1OC2)N1CCN(c2ccc(F)cc2)CC1	/	24%	/	-31	/
Cc1ccc(N=C2NC(=O)/C(=C/c3cccnc3)S2)c(C)c1	?	-3%	?	-80*	4%
COC(=O)[C@]12CCCCC=C1N(CCC1=CCCCC1)C(=O)[C@H](CC(=O)N1CCN(C(=O)C3CC3)CC1)C2	/	/	/	-25	/
CCC1Oc2ccc(C)cc2N(CC(=O)N(Cc2cccnc2)Cc2cccc(F)c2)C1=O (centres undefined)	12µM*	-10%	98%	-36	8%
O=C(Nc1ccc2c3c(cccc13)CC2)c1cccc([N+](=O)[O-])c1	-18%	-5%	?	-61*	-9%
Cc1cccc(-c2nc(S(=O)(=O)c3ccc(F)cc3)c(NCCCN3CCOCC3)o2)c1	?	-8%	13µM*	-16	/
S=C(Nc1ccccc1)Nc1ccc(OCc2ccc(Cl)cc2Cl)cc1	5.9µM*	1%	?	-80*	-1%
CN(CC(=O)NCCN1CCN(Cc2ccccc2)CC1)S(=O)(=O)c1cccc2nsnc12	?	7%	1%	-3	5%
COc1cc(CN2CCN(CCc3ccccc3)C(CCO)C2)cc(OC)c1 (centres undefined)	?	-13%	?	-22	-1%
Cc1cc(NC(=O)/C=C/C(=O)N(CC(=O)NC2CCCC2)c2cccc3ccccc23)no1	10µM*	-26%	1%	-29	-7%
Cc1ccccc1CNC(=O)C1CCN(S(=O)(=O)Cc2ccccc2)CC1	/	-5%	/	8	/
CC1CC(O)(Cc2ccccc2)C(C)CN1C (centres undefined)	23%	-1%	-16%	-11	4%
Cc1cc(NS(=O)(=O)c2ccc(NC(=O)COc3ccc(Br)cc3)cc2)nc(C)n1	0%	-5%	-11%	42	-15%
Cc1cc(C)cc(NS(=O)(=O)c2ccc(NC(=S)NC(=O)c3ccc(Br)o3)cc2)c1	?	-18%	/	-76*	-24%
COc1ccc(-c2ccc(OC)c([C@H]3[C@@H]4C=CCC[C@@]4(C)C(=O)N3Cc3ccccc3)c2)cc1OC	8.3µM*	-20%	12µM*	27	1%
c1cncc(C2SCCCS2)c1	/	/	/	29	/
CCc1ccccc1N1C(=O)CC(Sc2nccc(C)n2)C1=O (centres undefined)	-15%	40µM*	?	19	-8%
CCOc1ccc(CC(=O)Nc2sc(Cc3ccccc3)c(C)c2C(N)=O)cc1OCC	?	-13%	9.3µM*	-1	-23%
Cc1ccccc1Nc1nnc(-c2ccc(C)c(S(=O)(=O)N3CCOCC3)c2)c2ccccc12	/	-1%	/	-9	/
COCCn1c(=N)c(S(=O)(=O)c2ccc(F)cc2)cc2c(=O)n3ccccc3nc21	6%	0%	22%	6	22%
Cc1ccc(NC(=O)c2sc(-n3nc(C)c(Cc4ccc5c(c4)OCO5)c3C)nc2C)cc1C	/	0%	/	-113*	/
Cc1ccn2c(NC3CCCC3)c(-c3cccs3)nc2c1	36%	20µM*	90%	-27	?
Fc1ccc(N/N=C2/CCSc3sccc32)c(F)c1	63%	25µM*	0%	64	2%
Clc1ccc(-n2cc(-c3ccc(Br)cc3)[n+]3c2CCCCC3)cc1	?	-3%	?	-30	1%
O=C(O)CCc1nc2ccccc2n(CCc2ccccc2)c1=O	14%	40µM*	6%	?	19%
SMILES	Pf growth 48h	Sm TGR inh	Pf growth 96h	HCMV antiviral	Giardia FBPA inh
CCNC(=O)NC(=O)C(C)Sc1nc2ccccc2c(=O)n1-c1cccnc1 (centres undefined)	1µM*	-1%	0.93µM*	31	?
COc1ccc(CNC(=O)c2nccnc2CO)cc1	19%	-21%	8.3µM*	42	-5%
COc1ccc(N(C(=O)c2cccc(C)c2)S(=O)(=O)c2ccc(Cl)cc2)cc1	/	-2%	/	-14	/
C[C@H](NC(=O)c1nc[nH]c1C(=O)NC(c1ccccc1)c1ccccc1)C(=O)OCc1ccccc1	10µM*	-9%	?	22	-8%
CC(=O)Oc1ccccc1N(C(C)=O)S(=O)(=O)c1ccc2ccccc2c1	-13%	-3%[57.1 µM]	2.3µM*	-35	-1%
Cc1nc(SCc2ccccc2)c(C(F)(F)F)c(=O)[nH]1	8%	-26%	5.2µM*	-17	8%
O=C(C[n+]1ccncc1)c1ccccc1	19%	35µM*	?	-4	-18%
CCc1cccc(C)c1NC(=O)NC1COc2ccccc2C1 (centres undefined)	/	8%	/	12	/
O=c1c2cc(NC(=S)NC3CCCCC3)ccc2nc2n1CCCCC2	?	-5%	?	-80*	4%
Cc1ccc(NC(=O)C(c2ccccc2)N2CCN(C(=O)c3ccco3)CC2)cc1Cl (centres undefined)	10µM*	-25%	?	10	/
Cc1ccc(C(=O)Sc2cccccc2=O)cc1	4.1µM*	?	2.9µM*	-99*	17%
Cc1ccc(/C=C/C(=O)Nc2ccc(N(C)C)cc2)o1	12%	-21%	29%	-7	-14%
COc1cccc(CNC(=O)COC(=O)c2nc(Cl)c(Cl)c(Cl)c2Cl)c1	-17%	3.2µM*	-4%	0	/
Cc1cc(C)n(-c2ccc(C(=O)Nc3ccc(S(=O)(=O)N(C)C)cc3)cc2)n1	15µM*	-4%	?	-97*	3%
COc1ccc(/C=N\NC(=O)c2cccc(F)c2)cc1COc1ccccc1	/	/	/	-86*	/
O=C(c1ccc(F)cc1F)N1CCC(c2noc(-c3ccc(S(=O)(=O)N4CCCC4)cc3)n2)CC1	/	2%	/	-1	/
CCC(C)NCCC(=O)Nc1ccc(Cl)c(S(=O)(=O)Nc2ccc(Cl)cc2)c1 (centres undefined)	10µM*	8%	9.3µM*	-2	0%
O=[N+]([O-])c1ccc(CN2CCN(c3ncccn3)CC2)cc1	23%	-2%	148%	?	?
COc1cc(OC)c(N2CC(C(=O)Nc3cccc(C(=O)NC4CC4)c3)CC2=O)cc1Cl (centres undefined)	1%	-9%	-26%	-5	/
Cc1ccc(NC(=S)/C(C#N)=C2/Nc3ccccc3S2)cc1	/	/	/	-79*	/
CS(=O)(=O)N(CC(=O)NCCSCc1ccccc1)c1ccccc1F	-3%	-25%	?	16	-1%
CCOc1cc2c(cc1OCC)-n1cccc1C(c1ccc(OC)cc1)NC2 (centres undefined)	?	-12%	?	-9	-2%
O=C(O)C(Cc1ccc(Cl)cc1)NS(=O)(=O)c1ccc(Cl)cc1 (centres undefined)	/	-3%	26%	16	22%

Source: PubChem
